Calls of active or inactive are those of the source. Cut-off read from the data, not from the text of the source: active = inhibition above about 25%; inactive = the rest.
Test: repression of VP16-driven luciferase reporter – cell-based, luminescence, high throughput, counter-screen for SRC1 inhibitor project (AID 588824)
Conditions: cell-based VP16 transactivation luciferase luminescence; at 3.6 µM; hits give high values

Compound	inhibition
CC(C)[C@H]1C(=O)O[C@H](C(C)C)C(=O)N(C)[C@@H](C(C)C)C(=O)O[C@H](C(C)C)C(=O)N(C)[C@@H](C(C)C)C(=O)O[C@H](C(C)C)C(=O)N1C	84.9% (active)
Cc1cccc(C)c1-n1nnnc1C(CCc1ccccc1)N1CCC(n2c(=O)[nH]c3ccccc32)CC1 (stereo not drawn)	51.8% (active)
CNC(=O)c1cccn(Cc2cccc(C(F)(F)F)c2)c1=O	-25.9% (inactive)
N#CC(C#N)=NNc1ccc(-n2ccc(C(F)(F)F)n2)cc1	56.3% (active)
CNC(=O)c1cccn(Cc2cc(C(F)(F)F)cc(C(F)(F)F)c2)c1=O	3.5% (inactive)
C=C1C(=O)[C@@]23C[C@H]4[C@@H]5[C@@]6(C)CCC[C@@]57[C@@H]2[C@@H](O)[C@@H]1C[C@H]3[C@H]7N4C6	20.9% (inactive)
COc1cccc(C(c2nnnn2-c2ccc3c(c2)OCCO3)N2CCC(n3c(=O)[nH]c4ccccc43)CC2)c1OC (stereo not drawn)	24.7% (inactive)
C[C@H]1CCC[C@@H](O)CCC/C=C/c2cc(O)cc(O)c2C(=O)O1	56.1% (active)
O=c1[nH]c2ccccc2n1C1CCN(C(c2cc3ccccc3o2)c2nnnn2Cc2ccccc2)CC1 (stereo not drawn)	11.7% (inactive)
CSCCC(c1nnnn1Cc1ccccc1)N1CCC(n2c(=O)[nH]c3ccccc32)CC1 (stereo not drawn)	44.5% (active)
CCCc1nc2ccc(Br)cc2c(=O)n1-c1ccc([N+](=O)[O-])c(C(F)(F)F)c1	14.8% (inactive)
O=C(CSC1c2ccccc2-c2ccccc21)N/N=C/c1ccccc1O	18% (inactive)
O=c1[nH]c2ccccc2n1C1CCN(C(CCc2ccccc2)c2nnnn2C2CCCC2)CC1 (stereo not drawn)	10.8% (inactive)
Cc1ccc(C[n+]2c(-c3ccc(C)cc3)cc(-c3ccc(C)cc3)cc2-c2ccc(C)cc2)cc1	84.7% (active)
CSCCC(c1nnnn1-c1ccc2c(c1)OCCO2)N1CCC(n2c(=O)[nH]c3ccccc32)CC1 (stereo not drawn)	20.9% (inactive)
C/C(=N\Nc1ccccc1)c1c(O)[nH]c(=O)[nH]c1=O	13.6% (inactive)
Cc1[nH]nc2ccc(-c3cncc(OC[C@@H](N)Cc4c[nH]c5ccccc45)c3)cc12	97.3% (active)
COc1cc2c(cc1O)C[C@H]1NCCc3cc4c(c-2c31)OCO4	40.2% (active)

From PubChem BioAssay
